USP8 inh: inhibitors of human USP8 deubiquitinase; Ubiquitin carboxyl-terminal hydrolase 8 (Homo sapiens), P40818; purified USP8, Ub-rhodamine cleavage fluorescence, 30 min; inhibition, % at 20 µM; actives 4.2% (n = 47,000); AID 1645853, 2021
USP30 block: inhibitors of human USP30 deubiquitinase; Ubiquitin carboxyl-terminal hydrolase 30 (Homo sapiens), Q70CQ3; purified USP30, Ub-rhodamine cleavage fluorescence; inhibition, % at 25 µM; actives 5.3% (n = 47,000); AID 1645860, 2021
USP17 inh: inhibitors of human USP17 deubiquitinase | Ubiquitin carboxyl-terminal hydrolase 17-like protein 5 (Homo sapiens), A8MUK1 | purified USP17, Ub-rhodamine cleavage fluorescence, 3 h | inhibition, % at 50 µM | actives 6.5% (n = 47,000)
USP10 inh: inhibitors of human USP10 deubiquitinase; inhibition, % at 20 µM; AID 1645856, 2021; Ubiquitin carboxyl-terminal hydrolase 10 (Homo sapiens), Q14694; actives 1.1% (n = 47,000); purified USP10, Ub-rhodamine fluorescence, 60 min
USP28 block: inhibitors of human USP28 deubiquitinase | Ubiquitin carboxyl-terminal hydrolase 28 (Homo sapiens), Q96RU2 | purified USP28, Ub-rhodamine cleavage fluorescence, 30 min | inhibition, % at 25 µM | actives 3% (n = 47,000) | AID 1645857, 2021
Target sequence (Q96RU2 whole entry, looked up): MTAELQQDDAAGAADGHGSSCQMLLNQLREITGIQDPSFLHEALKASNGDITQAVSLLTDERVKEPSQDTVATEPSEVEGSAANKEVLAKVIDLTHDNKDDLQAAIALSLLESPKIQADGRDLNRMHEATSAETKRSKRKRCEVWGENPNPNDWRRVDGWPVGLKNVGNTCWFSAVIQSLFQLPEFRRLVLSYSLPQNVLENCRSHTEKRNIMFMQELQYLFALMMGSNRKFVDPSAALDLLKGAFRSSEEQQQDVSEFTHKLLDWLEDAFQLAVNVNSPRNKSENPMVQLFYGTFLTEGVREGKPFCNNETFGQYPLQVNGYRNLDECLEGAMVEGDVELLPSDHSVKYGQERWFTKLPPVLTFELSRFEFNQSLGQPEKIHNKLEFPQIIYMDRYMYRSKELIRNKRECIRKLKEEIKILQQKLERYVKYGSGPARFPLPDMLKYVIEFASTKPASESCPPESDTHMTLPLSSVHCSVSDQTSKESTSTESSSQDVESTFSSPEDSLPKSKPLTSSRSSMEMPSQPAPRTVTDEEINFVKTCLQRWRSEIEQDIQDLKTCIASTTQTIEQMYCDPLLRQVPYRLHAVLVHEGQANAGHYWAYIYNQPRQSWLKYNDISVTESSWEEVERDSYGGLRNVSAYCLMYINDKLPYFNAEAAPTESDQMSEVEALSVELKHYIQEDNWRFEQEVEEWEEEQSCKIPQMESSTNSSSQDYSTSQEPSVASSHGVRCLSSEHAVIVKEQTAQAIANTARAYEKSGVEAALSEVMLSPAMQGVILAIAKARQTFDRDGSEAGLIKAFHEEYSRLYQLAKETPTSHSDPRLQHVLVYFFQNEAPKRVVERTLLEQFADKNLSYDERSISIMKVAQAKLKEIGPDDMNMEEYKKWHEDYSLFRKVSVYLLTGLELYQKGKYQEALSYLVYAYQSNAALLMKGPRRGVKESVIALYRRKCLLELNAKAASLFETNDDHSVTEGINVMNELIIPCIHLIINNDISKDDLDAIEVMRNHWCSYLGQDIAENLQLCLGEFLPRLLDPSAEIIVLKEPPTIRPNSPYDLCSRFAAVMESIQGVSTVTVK
OTUD3 block: inhibitors of human OTUD3 deubiquitinase | OTU domain-containing protein 3 (Homo sapiens), Q5T2D3 | purified OTUD3, Ub-rhodamine fluorescence, 2 h | inhibition, % at 25 µM | actives 0.7% (n = 47,000) | AID 1645858, 2021
Starred values were filed as active, the others as inactive; i = inactive; . = no result shown. Sampled rows, rich in hits. Any-hit rate of the full collection: about 13%. No stated cut-off is given here; in the data, active means inhibition above about 30%; inactive means the rest.

SMILES	USP8 inh	USP30 block	USP17 inh	USP10 inh	USP28 block	OTUD3 block
COc1ccc(C(=O)Nc2cc3c4c(c2)C(C)C(=O)N4CCC3)cc1 (centres undefined)	3	0	7	-5	52*	4
O=C(Nc1nnc(C2CC2)s1)c1ccc(OCC2CCCO2)cc1 (centres undefined)	5	-9	64*	2	0	5
CCOc1ccc2c(c1)c(=O)c(C(=O)c1ccc(C)cc1)cn2CC(=O)Nc1ccc(C)cc1	95*	10	8	62*	12	7
COc1cccc(-c2cc3n(C)c(C)c(CCC(=O)NCc4ccccc4F)c(=O)n3n2)c1	-44	-69	4	-9	-24	-20
CCc1ccc(Nc2cc(C(=O)NCCCOC(C)C)c3ccccc3n2)cc1	2	-34	69*	7	5	12
CC(C)CCNC(=O)c1cccc(-c2cnc(NC3CCCCC3)nc2)c1	20	32*	15	2	17	20
Cc1ccc2c(c1)N(S(C)(=O)=O)CC(C(=O)Nc1ccccc1)O2 (centres undefined)	9	5	2	8	10	8
Cc1ccc(NC(=O)c2oc3ccccc3c2NC(=O)COc2ccc(C)cc2)cc1	-7	3	2	8	-2	-1
Cc1ccc(-c2cc(C(=O)Nc3ccc(S(N)(=O)=O)cc3)[nH]n2)c(O)c1	0	32*	39*	16	48*	3
Oc1cc(OCCN2CCCCC2)ccc1-c1[nH]ncc1-c1ccccc1	66*	-5	15	0	3	-1
O=C(c1ccc2ccccc2c1)N1CCC2(CC1)NCCc1[nH]cnc12	27	-30	0	-1	-3	-9
NC(=O)c1cc2ccccc2nc1C1CCN(C(=O)Cc2cccc(F)c2)CC1	12	12	13	0	11	1
O=C(NCC1COc2ccccc2O1)c1ccc(=O)[nH]c1 (centres undefined)	-2	.	-2	-2	.	-2
CCn1cnc2c(-c3ccccc3)cn(CC(=O)NCc3ccc4c(c3)OCO4)c2c1=O	14	20	51*	11	9	7
COc1ccc(-c2cc(C(=O)OCC(=O)NCc3ccccc3OC)c3ccccc3n2)cc1	2	-26	-5	0	-4	-6
CCOC(=O)C1CCN(C(=O)c2ccc(CNS(=O)(=O)c3ccc(Cl)cc3)cc2)CC1	9	32*	17	0	11	11
Cc1noc(-c2ccc(-n3cnc(C(=O)NC4CCCCCC4)c3)nc2)n1	35*	25	22	0	13	9
COc1cnc(CSc2ncccn2)cc1OCC(=O)Nc1ccc(C)cc1C	-52	9	8	0	-13	-3
Cc1nn(-c2cc(N3CCOCC3)ncn2)c(C)c1CCC(=O)Nc1ccc(C(C)C)cc1	-151	-7	65*	-2	4	7
CCc1ccc(OC(C)C(=O)Nc2ccc3nsnc3c2)cc1 (centres undefined)	66*	6	25	3	21	-5
CCOC(=O)Cn1c(=O)n(C2CCCCC2)c(=O)c2ccccc21	6	-30	6	0	8	10
C/C(=C/C=C\C=C\Cc1cnco1)[C@@H](O)C(C)(C)C(=O)NC/C=C/C=C/[C@H](O)[C@H](C)C[C@@H]1OC(=O)[C@@]2(CO)N(C)C(=O)[C@H](C)[C@@]12O	-105	-235	-42	-9	-63	-57
O=C(Nc1ccnn1C1CCCC1)c1cccnc1Sc1ccc2c(c1)OCCO2	-5	9	-6	-1	6	3
O=C(Cn1c(=O)n(Cc2ccccc2)c(=O)c2ncccc21)NCC1CCCO1 (centres undefined)	4	-9	-3	-5	-9	-2
COC(=O)C(Cc1cnc(Cl)s1)(C(=O)OC)c1ccc([N+](=O)[O-])cn1	-99	-92	-8	-2	-8	0
SMILES	USP8 inh	USP30 block	USP17 inh	USP10 inh	USP28 block	OTUD3 block
Cc1sc2nc(SCC(=O)Nc3cccc(F)c3)n(Cc3ccco3)c(=O)c2c1C	4	-16	10	0	10	5
O=C(Cn1c(=O)n(Cc2ccc3c(c2)OCO3)c(=O)c2ncccc21)NCc1ccccc1	38*	85*	76*	-1	62*	44*
COc1ccc(CCn2cnc3scc(-c4ccccc4)c3c2=O)cc1OC	-5	-7	-1	0	-6	-6
COCCN(C)C(=O)c1c2c(NCC3CC3)ncnc2n2ccccc12	31*	-432	-60	-12	-98	-83
COc1ccc(S(=O)(=O)N2CCN(C(=O)c3cccnc3)CC2)cc1	1	2	-9	1	-3	5
NC(=O)c1sc2ncccc2c1C1CCN(c2ncccn2)CC1	-1	0	-6	-1	-4	0
N#Cc1ccc(OCc2noc(-c3ccc(F)cc3)n2)cc1	38*	-14	7	1	23	8
O=C(COc1ccc(F)cc1)NC(c1ccc(F)cc1)c1nnc(-c2ccccc2)o1 (centres undefined)	-1	11	6	1	5	6
COc1ccccc1C(=O)NCc1csc(-c2ccccc2)n1	0	17	-1	2	9	0
Cc1ccccc1OCc1nc2c3c(C)c(C)oc3ncn2n1	19	-34	3	-7	9	4
Cc1cccc(NC(=O)c2nn(C)c3ccccc3c2=O)c1	7	37*	64*	-2	19	3
Clc1ccc2c(c1)nc1n2CCN(CCc2ccccc2)C1	-277	i	-154	-2	-145	-176
CC(C)c1ccc(NC(=O)c2cc(-c3cccnc3)n[nH]2)cc1	97*	46*	-1	7	37*	-1
CC(NC(=O)COc1ccc2oc3ccccc3c2c1)c1ccccc1 (centres undefined)	0	22	42*	4	-1	-6
COc1ccc(-c2cc3c(=O)n(CC(=O)Nc4ccccc4F)ccn3n2)cc1OC	-2	9	70*	-1	-3	-5
O=C(Nc1ccccc1)N1C[C@@H]2CN(Cc3cccc(F)c3)[C@@H]2C1	-10	-3	0	4	-1	-6
O=C(COc1ccc(F)cc1)NCc1csc(-c2ccccc2)n1	-29	0	16	0	-1	4
COc1ccc(-c2nc(NC(=O)C(NS(=O)(=O)c3ccccc3)C(C)C)sc2C)cc1 (centres undefined)	28	22	14	9	5	8

Source: PubChem BioAssay
